SMILES strings stand for the structures. Results filed as inconclusive are left out. Entries that show only a call come without a potency. Unmarked numbers belong to inactive results. The source made the active and inactive calls. The call rests on the fitted dose curve; in most records, active means well fitted activation curve with a large enough effect; inconclusive means small, poorly fitted or top-dose-only effect; inactive means no such curve, though single readings can be large or run the other way.
Potency means the concentration at half of the fitted maximal effect.

Rap guanine nucleotide exchange factor 4 (Homo sapiens), sequence (Q8WZA2 whole entry, looked up): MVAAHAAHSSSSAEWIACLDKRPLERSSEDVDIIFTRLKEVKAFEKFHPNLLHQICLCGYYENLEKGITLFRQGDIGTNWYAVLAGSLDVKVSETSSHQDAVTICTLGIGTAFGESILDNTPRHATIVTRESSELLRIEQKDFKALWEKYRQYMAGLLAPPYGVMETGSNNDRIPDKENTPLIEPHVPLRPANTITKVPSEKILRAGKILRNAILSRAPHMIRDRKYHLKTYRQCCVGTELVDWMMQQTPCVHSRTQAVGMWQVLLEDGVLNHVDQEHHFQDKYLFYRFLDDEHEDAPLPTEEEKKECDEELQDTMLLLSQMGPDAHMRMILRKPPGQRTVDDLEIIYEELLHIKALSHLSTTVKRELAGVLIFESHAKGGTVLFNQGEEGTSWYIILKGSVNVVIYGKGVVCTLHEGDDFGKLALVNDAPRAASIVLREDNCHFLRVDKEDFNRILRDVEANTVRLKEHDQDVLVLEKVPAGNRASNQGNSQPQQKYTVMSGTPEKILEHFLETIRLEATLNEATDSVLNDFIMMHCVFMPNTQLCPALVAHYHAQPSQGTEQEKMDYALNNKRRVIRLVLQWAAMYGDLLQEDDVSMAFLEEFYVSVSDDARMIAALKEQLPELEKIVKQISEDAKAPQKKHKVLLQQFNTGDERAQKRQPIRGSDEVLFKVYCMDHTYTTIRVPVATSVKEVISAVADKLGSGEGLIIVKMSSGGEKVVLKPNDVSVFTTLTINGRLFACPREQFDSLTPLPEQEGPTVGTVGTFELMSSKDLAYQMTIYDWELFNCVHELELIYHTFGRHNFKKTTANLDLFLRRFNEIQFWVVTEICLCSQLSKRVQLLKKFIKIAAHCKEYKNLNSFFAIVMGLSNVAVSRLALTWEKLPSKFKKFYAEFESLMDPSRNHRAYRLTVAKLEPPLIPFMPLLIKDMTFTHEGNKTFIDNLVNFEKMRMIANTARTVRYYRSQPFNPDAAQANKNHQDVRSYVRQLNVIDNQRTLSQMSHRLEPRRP

This assay has as its target Rap guanine nucleotide exchange factor 4 (Homo sapiens) (UniProt Q8WZA2). Description: Confirmatory qHTS for agonist of cAMP-regulated guanine nucleotide exchange factor 4 (EPAC2) (AID 1645884). Further: nearly all actives have a fitted effect of over 65% in size. Particulars: EPAC2 GEF activity, Rap1B-BODIPY-GDP fluorescence; series mostly up to 154 µM. On the technique in general: In qHTS, concentration-response curves come from the screen itself.
For the compound `CNc1ccc(/C=C(\CCC(=O)O)c2nc3ccccc3s2)cc1[N+](=O)[O-]`, the activation is 0% [at 17.1 µM, percent relative to cAMP agonist control]. Regarding `O=C(O)CC/C(=C\c1cccc(NC(=O)c2ccccc2Cl)c1)c1nc2ccccc2s1`, the Potency result is “inactive”. On the same count and under the same terms, the result for `CCOc1cc(/C=C2\SC(=Nc3ccc(CC)cc3)NC2=O)ccc1OCC(=O)O` reads “inactive”; that for `COc1ccc(C(=O)NCCn2cc(SCC(=O)NCCc3ccc(OC)c(OC)c3)c3ccccc32)cc1`, “inactive”. The same measure, in the same setting: with `N#C/C(=C\c1ccc(Sc2ccccc2)o1)c1nc2ccccc2[nH]1` the figure was 112 µM (active); with `O=[N+]([O-])c1ccc(NS(=O)(=O)c2ccccc2)c(Cl)c1`, “inactive”; with `Cc1ccc(NS(=O)(=O)c2cccc3cccnc23)c(Cl)c1`, “inactive”.

Take `S=c1[nH]nc(-c2cc(-c3ccccc3)n[nH]2)n1/N=C/c1ccc(Cl)c(Cl)c1`: the activation was 2.21% [at 17.1 µM, percent relative to cAMP agonist control]. As to `CCOc1ccc(/C=C2\SC(=S)N(NS(=O)(=O)c3ccccc3)C2=O)cc1OC`, the Potency was 112 µM (active). Turning to `O=C1N(Cc2ccccc2Cl)c2ccccc2C1(O)c1c[nH]c2ccccc12` (stereo not given), the Potency entry was “inactive”. As to `Cc1cccn2c(=O)c(/C=C(\C#N)c3nc4ccccc4n3C)c(Oc3ccc(Br)cc3)nc12`, the Potency entry was “inactive”.

Turning to `Cc1cc(=O)n(Cc2ccccc2)c2c1c(C)nn2C`, the Potency result is “inactive”. Turning to `CCc1ccc(N=C2NC(=O)/C(=C/c3ccc(OCC(=O)O)cc3)S2)cc1`, the activation was 8.62% [at 17.1 µM, percent relative to cAMP agonist control]. On to `Oc1ccc(NCc2cccc(OCc3ccc(F)cc3)c2)cc1`, for which the activation was 10.4% [at 17.1 µM, percent relative to cAMP agonist control]. Turning to `O=C(O)CC/C(=C\c1ccc(N2CCCC2)c([N+](=O)[O-])c1)c1nc2ccccc2s1`, the Potency entry is “inactive”. On the same count and under the same terms, with `COc1ccc(C(=O)c2ccc(Br)cc2)c(OC)c1OC` the entry was “inactive”.

`CC1=CC(=C(C#N)c2nc3ccccc3s2)C=C(C)N1Cc1ccco1`: the Potency result is “inactive”. With `CC1(C)CC2CC(C)(CN2C(=O)c2cc(-c3ccccc3O)on2)C1` (stereo not given), the activation was 10.5% [at 17.1 µM, percent relative to cAMP agonist control].

Take `CC(/C=C1\SC(=S)N(c2ccc(C(=O)O)cc2)C1=O)=C\c1ccccc1`: the activation was 7.79% [at 17.1 µM, percent relative to cAMP agonist control]. On the same count and under the same terms, the result for `COC(/C(=N/O)c1ccc(Cl)cc1)c1ccccc1` (stereo not given) reads 9.01% [at 17.1 µM, percent relative to cAMP agonist control]. With `COc1ccc(CCn2c(O)cc3nn(-c4nc5ccccc5s4)c(=O)c-3c2C)cc1`, the Potency entry is “inactive”. The same measure, in the same setting: the result for `CCOC(=O)c1cc(-c2ccc(/C=C3/C(=O)N(c4ccc(C(=O)O)cc4)N=C3C)o2)ccc1Cl` reads “inactive”; that for `COc1cc(/C=C2\CCn3c2nc2cc(C(=O)O)ccc2c3=O)ccc1OC(F)F`, “inactive”.

In the case of `Cc1ccc(N2C(=O)c3ccccc3C2Nc2ccccc2F)nc1` (stereo not given), the activation was 11.4% [at 17.1 µM, percent relative to cAMP agonist control]. For `Cc1c(CCC(=O)O)c(=O)oc2cc(OCc3ccccc3Br)ccc12`, the Potency entry is “inactive”. Regarding `Cc1cc(Br)cn2c(Cc3ccsc3)c(-c3ccco3)nc12`, the activation was 5.83% [at 17.1 µM, percent relative to cAMP agonist control]. As to `Cn1c(SCC(=O)Nc2cccc(C(=O)O)c2)nnc1-c1cc2cc(Br)ccc2o1`, the Potency entry is “inactive”.

In the case of `COc1ccc2cc(-c3nc(Cl)c4c5c(sc4n3)CCCC5)c(=O)oc2c1`, the Potency entry was “inactive”.

Consider `COc1ccc2c(c1)C(SCC(=O)NCCc1ccc(Cl)cc1)CC(C)(C)O2` (stereo not given), for which the activation is 12.3% [at 17.1 µM, percent relative to cAMP agonist control]. Consider `Cc1nc(C)c(-c2csc(Nc3ccc(C(=O)O)c(O)c3)n2)s1`, for which the Potency result was “inactive”.

With `O=c1oc2c3c(ccc2c2ccccc12)OCN(Cc1cccc(Cl)c1)C3`, the Potency entry was “inactive”.

Turning to `O=C(c1ccccc1Br)N(Cc1ccccc1)c1ccccc1`, the activation was 0.0919% [at 17.1 µM, percent relative to cAMP agonist control]. Still for that read-out and setting: the result for `NC(N)=N/N=C/c1ccc(OCc2ccc(Cl)cc2Cl)cc1` reads 3.24% [at 17.1 µM, percent relative to cAMP agonist control]. Consider `COc1ccc(S(=O)(=O)Nc2ccc(F)cc2)c(C)c1C`, for which the Potency entry was “inactive”.

With `COc1cc2ccccc2cc1C(=O)NC(=S)Nc1cccc(C(=O)O)c1`, the activation was 3.08% [at 17.1 µM, percent relative to cAMP agonist control]. Regarding `O=C(O)COc1ccccc1/C=N/Nc1ccc(S(=O)(=O)Nc2ccc(Cl)cc2)cc1[N+](=O)[O-]`, the activation is 1.99% [at 17.1 µM, percent relative to cAMP agonist control]. As to `O=C(Nc1cccc(C(F)(F)F)c1)C1Cc2c(-c3ccccc3)ccnc2O1` (stereo not given), the activation is 3.96% [at 17.1 µM, percent relative to cAMP agonist control]. On the same count and under the same terms, with `COc1ccc(OC)c(C2=CC(=O)C[C@H](c3ccc4c(c3)OCO4)C2)c1` the figure was 11.2% [at 17.1 µM, percent relative to cAMP agonist control]. The same measure, in the same setting: the result for `O=C(CSc1ncnc2[nH]ncc12)Nc1cccc(Oc2ccccc2)c1` reads 10.9% [at 17.1 µM, percent relative to cAMP agonist control]. On to `COc1ccc(C2Nc3ccccc3-c3cc(C)nn32)c(OC)c1` (stereo not given), for which the Potency result is “inactive”.
